Screening data: PubChem, National Center for Advancing Translational Sciences (NCATS)
This is a sample that favours compounds with a hit; in the whole collection about 7.5% have one here.
FLuc modulator: counter-screen for miR-21 project: firefly luciferase inhibitors or activators; AID 588342; purified FLuc, Km substrates, luminescence inhibition; 360,000 compounds, 6.9% hits; Potency, µM (titrated, usually from 57.5 µM), for the others: at the top dose activity change, negative = inhibition, hits mostly inhibitors;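 further: plate controls were vehicle for no effect and reference inhibitor for full effect; nearly all actives have a fitted effect of over 55% in size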
Target sequence (P08659 whole entry, looked up): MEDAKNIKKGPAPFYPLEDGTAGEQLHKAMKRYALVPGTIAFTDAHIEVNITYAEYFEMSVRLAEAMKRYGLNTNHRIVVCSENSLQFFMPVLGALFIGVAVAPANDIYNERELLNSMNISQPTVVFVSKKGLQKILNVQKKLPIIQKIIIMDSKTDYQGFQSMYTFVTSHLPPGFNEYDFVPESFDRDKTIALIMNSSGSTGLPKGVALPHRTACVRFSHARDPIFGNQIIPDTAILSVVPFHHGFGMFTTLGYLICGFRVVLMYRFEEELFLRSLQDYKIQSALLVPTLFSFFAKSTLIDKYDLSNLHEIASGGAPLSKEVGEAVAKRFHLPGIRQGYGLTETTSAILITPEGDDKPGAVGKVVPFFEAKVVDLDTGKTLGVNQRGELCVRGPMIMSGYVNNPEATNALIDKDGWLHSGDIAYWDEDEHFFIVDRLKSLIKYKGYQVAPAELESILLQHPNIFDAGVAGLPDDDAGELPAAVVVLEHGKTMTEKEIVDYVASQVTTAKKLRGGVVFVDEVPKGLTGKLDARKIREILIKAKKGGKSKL
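Biochemical qHTS of compounds, final roughly 60 µM downward over six points, against 10 nM purified firefly luciferase using Km concentrations of substrates (10 uM D-luciferin, 10 uM ATP) in Tris acetate pH 7.5 buffer; luminescence output.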
SMN2 splice enh: increases expression of the SMN2 splice variant | Potency, µM (series often up to 46.1 µM), for the others: at the top dose activity change, positive = activation, most hits filed as activators | HEK293 SMN2-luciferase splicing reporter, luminescence, 30-36 h | 210,000 compounds, 2.8% hits | AID 1458; further: % of control where 0% means no effect; nearly all actives have a fitted effect of over 55% in size
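HEK293 cells carry an SMN2 minigene-luciferase reporter in which exon 7 inclusion puts luciferase in frame. Cells were seeded at 2000 cells/well, attached for 10-12 hours, then exposed to compounds for 30-36 hours at 37C before ONE-Glo luminescence.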
KinaseGlo FLuc: blocks Kinase-Glo luciferase, a counter-screen artifact; Q27757; Kinase-Glo luciferase, ATP luminescence, 8 min; Potency, µM (series often up to 38.3 µM), without a hit: top-dose activity change, negative = inhibition, most hits filed as inhibitors; 200,000 compounds, 0.28% hits; AID 1379; further: on the % scale 0 is the no-effect control and ±100 the full control effect; nearly all actives have a fitted effect of over 60% in size
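Kinase-Glo luciferase light output from ATP and luciferin was measured with 10 uM ATP, within the enzyme's linear range. Buffer: 50 mM imidazole pH 7.2, 50 mM KCl, 7 mM MgCl2, 0.01% Tween 20, 0.05% BSA; luminescence read after 8 min at ambient temperature.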
ELG1 genotoxic: inducers of genotoxicity in HEK293T ELG1-luciferase cells. HEK293T ELG1-luciferase reporter, luminescence, 16 h. Potency, µM (titrated, usually from 46 µM), inactives show at the top dose activity change, positive = activation, hits mostly activators. 330,000 compounds, 1.3% hits. AID 504466; further: % of control where 0% means no effect; nearly all actives have a fitted effect of over 60% in size
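Step 1: seed 2,000 HEK293T ELG1-luciferase cells per well. Step 2: add compound or DMSO, incubate 16 hr at 37 °C. Step 3: ONE-Glo, 30 min at room temperature, read luminescence.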
NPC1 promoter act: activates the NPC1 promoter. AID 485313. Potency, µM (highest dose often 9.22 µM), without a hit: at the top dose activation, actives largely listed as activators. 320,000 compounds, 2.4% hits. Huh7 NPC1 promoter luciferase reporter, 24 h; further: % of control where 0% means no effect; nearly all actives have a fitted effect of over 60% in size
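NPC1 promoter–luciferase Huh7 cells; 24 h compound; luminescence.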
Rab9 promoter act: Rab9 promoter activation; Potency, µM (doses to about 9.22 µM), without a hit: top-dose activation, negative = inhibition, usual class: activators; AID 485297; Huh7 Rab9 promoter-luciferase reporter, luminescence, 24 h; 320,000 compounds, 2.8% hits; further: % of control where 0% means no effect; nearly all actives have a fitted effect of over 60% in size
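Steps: seed 1500 Huh7 Rab9-luc cells per well, rest 2 h at 37 °C; add compound in DMSO; incubate 24 h; add luciferase reagent, 10 min ambient; read luminescence.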
An asterisk follows results filed as active; ? = inconclusive; nt = no result shown; [ ] = another dose, or the depositor's remark. The call rests on the fitted dose curve; in most records, active means well fitted curve in the direction sought with a large enough effect; inconclusive means small, poorly fitted or top-dose-only effect, or another doubt; inactive means no such curve, though single readings can be large; an effect the other way counts as inactive or inconclusive. Potency means the concentration at half of the fitted maximal effect.

SMILES	FLuc modulator	SMN2 splice enh	KinaseGlo FLuc	ELG1 genotoxic	NPC1 promoter act	Rab9 promoter act
COc1cc(OC)cc(-c2nc(-c3ccccc3)no2)c1	-13.9%[2.3 µM]	22.4µM*	2.9%	?	?	?
O=C(Nc1nc(-c2ccccc2)cs1)c1ccc(Br)o1	23.9µM*	-5.4%	-5.0%	5.5%	10.8%	20.4%
Nc1c(C(=O)NCC2CCCO2)sc2nc3c(c(-c4ccco4)c12)CC/C3=C\c1ccco1 (stereo not given)	5.36µM*	-0.7%	-6.7%	0.8%	0.7%	3.1%
C=CC(C)(C)c1cc2cc3ccoc3cc2oc1=O	21.3µM*	-10.6%	0.7%	4.3%	-3.4%	2.3%
O=C(N/N=C\c1ccc(Oc2ccccc2)cc1)c1csnn1	2.69µM*	15.8µM*	-9.0%	?	3.55µM*	2.24µM*
CCOc1ccc(NC(=S)N2CCN(CCN3C(=O)c4cccc5cccc(c45)C3=O)CC2)cc1	-0.6%	?	0.6%	-6.2%	3.8%	-0.6%
Oc1csc(Cc2nc(-c3ccc(-c4ccccc4)cc3)cs2)n1	?	3.8%	-9.4%	11.2%	?	?
CC(C)c1ccc(/C=C/C(=O)CCC(=O)O)cc1	0.239µM*	1.41µM*	-0.9%	?	0.282µM*	0.794µM*
O=c1[nH]c(SCc2ccc(Cl)cc2)nc2ccsc12	6.01µM*	?	-0.3%	10.5%	29.6%	?
Cc1ccccc1NC(=O)C(C)O/N=C/c1cccc([N+](=O)[O-])c1 (stereo not given)	15.1%	-13.5%	7.2%	-2.2%	-0.9%	-0.8%
COc1ccc(CNC(=O)c2cc(=O)c3cc(C)ccc3o2)cc1	-2.9%	-5.4%	nt	-1.0%	3.0%	-5.4%
NC(=O)c1ccccc1OCc1cccc2ccccc12	-18.6%	nt	nt	-3.7%	2.7%	5.1%
O=C(O)CCC(=O)NNC(=O)c1ccc([N+](=O)[O-])cc1	-2.1%	nt	nt	-0.2%	0.2%	-4.0%
O=C1/C(=C/c2ccc(C(=O)O)cc2)CCC/C1=C\c1ccc(C(=O)O)cc1	3.4%	18.0%	0.0%	1.7%	-0.9%	-0.4%
O=C(NC1CCCCC1)c1cc(-c2cccs2)on1	?	nt	nt	?	3.16µM*	2µM*
COc1cc(/C=N/NC(=O)c2ccc(N(C)S(=O)(=O)c3ccccc3)cc2)cc(OC)c1OC	-1.8%	-8.8%	-0.3%	-7.0%	-0.1%	-11.7%
CCOC(=O)Cc1ccc(NC(=O)Nc2nnc(N3CCCCC3C)s2)cc1 (stereo not given)	-2.0%	nt	nt	nt	nt	nt
CN1C(=O)/C(=C/c2ccc(OC(=O)c3ccco3)cc2)SC1=S	-1.0%	nt	nt	4.1%	3.9%	-0.9%
O=C(/C=C/c1ccccc1)Nc1nc(-c2ccncc2)cs1	2.69µM*	-74.7%	5.1%	-0.6%	1.2%	-6.2%
COc1ccc(Nc2nc(-c3ccccc3)nc3ccccc23)c(OC)c1	-18.9%	-12.4%	1.1%	-6.1%	-12.0%	-4.5%
COc1cccc2cc(-c3nc(-c4ccc(Cl)cc4)cs3)c(=O)oc12	5.4%	nt	nt	nt	nt	nt
COc1ccc(C(=O)N=c2sc3cc(Cl)ccc3n2C)cc1	-12.8%	1.1%	nt	nt	nt	nt
CCN(CC)CC(=O)Nc1nc(-c2ccc(Cl)cc2)cs1	-18.9%	-1.8%	-3.6%	3.6%	19.2%	3.0%
O=C(c1ccccc1)N(C1=NCCCCS1)c1ccccc1	-0.1%	?	1.9%	-0.9%	-1.0%	-5.6%
COc1ccc(-c2csc(-c3ccccc3)n2)c(OC)c1	3.38µM*	11.2µM*	-13.2%	4.61µM*	?	?
SMILES	FLuc modulator	SMN2 splice enh	KinaseGlo FLuc	ELG1 genotoxic	NPC1 promoter act	Rab9 promoter act
Cn1/c(=N/N=C/c2ccc(N3CCOCC3)cc2)sc2ccccc21	3.01µM*	26.3%	-1.0%	12.6%	?	29.6%
Oc1ccc(N=Cc2ccc(OCc3ccccc3)cc2)cc1	13.5µM*	nt	-5.7%	?	-3.5%	-3.2%
O=C(Nc1ccc(N2CCOCC2)c(Cl)c1)c1ncn[nH]1	21.3µM*	17.3%	-2.2%	2.1%	23.4%	8.7%
COc1ccc(NC(=O)C2=CC(c3ccc4c(c3)OCO4)=NS(=O)(=O)N2C)cc1	5.2%	nt	nt	nt	nt	nt
Cc1ccn2c(=O)cc(COc3ccc(NC(=O)C(C)(C)C)cc3)nc2c1	-0.8%	nt	nt	nt	nt	nt
Cc1nc2sccc2c(=O)n1-c1cccc(Cl)c1	6.9%	-4.7%	-7.4%	-0.5%	3.0%	-1.7%
Fc1ccccc1COc1cccc(/C=N/n2cnnc2)c1	3.3%	-0.4%	-1.1%	3.7%	10.6%	7.8%
Cc1ccccc1Nc1nc(N)nc(-c2oc3ccccc3c2C)n1	21.3µM*	nt	nt	?	?	2.24µM*
CC1Cc2ccccc2N1C(=O)COC(=O)/C=C/c1ccc(F)cc1 (stereo not given)	4.0%	nt	nt	0.7%	-6.9%	-0.6%
COc1ccc(-c2c(C(F)(F)F)[nH]n3c(=O)cc(-c4ccccc4)nc23)cc1	19µM*	nt	nt	-8.4%	-2.1%	1.5%
Cc1cc(C)n2nc(C(=O)Nc3ccc4c(c3)OCO4)cc2n1	4.78µM*	7.94µM*	-13.2%	2.06µM*	1.26µM*	3.16µM*
COc1ccc(OC)c(NC(=O)CSc2nnc(CNC(=O)c3cccs3)o2)c1	1.7%	nt	nt	6.6%	-1.4%	2.0%
O=C(N/N=C/c1ccccc1F)c1csc2c1CCCC2	2.69µM*	8.91µM*	-4.7%	?	1.12µM*	1.26µM*
CCOC(=O)Cn1nc(C)c(NC(=O)c2ccc(Cl)c([N+](=O)[O-])c2)c1C	4.8%	4.2%	1.8%	-1.0%	-5.0%	7.2%
CC(=O)c1ccc(OCc2cc(C(=O)NC3CCCCC3)no2)cc1	?	nt	nt	-6.1%	3.55µM*	3.98µM*
Cc1ccc(S(C)(=O)=O)cc1C(=O)Nc1ccc(S(=O)(=O)Nc2nccs2)cc1	2.4%	nt	nt	0.5%	2.0%	2.7%
Cc1cc(NCCCn2ccnc2)n2nc(C)c(-c3ccccc3)c2n1	9.53µM*	8.7%	-0.7%	16.2%	29.2%	?
O=C(c1ccc(F)cc1)n1nc(-c2cccnc2)nc1NCc1ccccc1	-3.2%	13.0%	nt	nt	nt	nt
CCC(=O)N1c2ccccc2CC1C(=O)NCCc1ccc(OC)c(OC)c1 (stereo not given)	-4.9%	nt	nt	nt	nt	nt
CCOc1ccc(NC(=NCc2ccc3c(c2)OCO3)SC2CC(=O)N(c3ccc(OCC)cc3)C2=O)cc1 (stereo not given)	-8.7%	22.4µM*	0.3%	?	?	?
Cc1ccccc1/C=N/Nc1ncnc2nc[nH]c12	15.1µM*	nt	nt	?	?	?
COc1ccc(COc2ccc3c(C)cc(=O)oc3c2)cc1	5.36µM*	nt	nt	9.2µM*	2.24µM*	?
O=S(=O)(Nc1cccc(-c2cn3ccsc3n2)c1)c1ccc(F)cc1	?	-24.3%	0.4%	?	-2.0%	6.1%
